Hits are enriched below; roughly 6.1% of the tested compounds scored in any of these assays.
TGFb SMAD3 inh = inhibitors of TGF-b signaling; 1.2% of 410,000 active; AID 588855; HepG2 CAGA-GFP TGF-b/SMAD3 reporter, GFP fluorescence, 18 h; TGF-beta stimulated, 500 pg/mL final; Potency, µM (series often up to 46.1 µM), for the others: at the highest dose activity, negative = inhibition, actives largely listed as inhibitors; further: on the % scale 0 is the no-effect control and ±100 the full control effect; nearly all actives have a fitted effect of over 65% in size
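Read-out: total well GFP (ex488/em500-530) summed from mean per-cell fluorescence. Cells: HEPG2 CAGA-GFP, 1% FBS DMEM, 18 h at 37 degrees C with 500 pg/mL final TGF-beta. Unstimulated wells served as the full-inhibition control; stimulated DMSO wells = 0%.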
RORgamma inh = ROR gamma (mouse) transcription inhibition | P51450 | Potency, µM (top dose mostly 53.6 µM), without a hit: at the highest dose activity change, negative = inhibition, usual class: inhibitors | 5.4% of 310,000 active | Drosophila S2 Gal4-RORgamma UAS-luciferase reporter, 20 h; further: on the % scale 0 is the no-effect control and ±100 the full control effect; nearly all actives have a fitted effect of over 60% in size
Target sequence (P51450 whole entry, looked up, the tested form may be a part): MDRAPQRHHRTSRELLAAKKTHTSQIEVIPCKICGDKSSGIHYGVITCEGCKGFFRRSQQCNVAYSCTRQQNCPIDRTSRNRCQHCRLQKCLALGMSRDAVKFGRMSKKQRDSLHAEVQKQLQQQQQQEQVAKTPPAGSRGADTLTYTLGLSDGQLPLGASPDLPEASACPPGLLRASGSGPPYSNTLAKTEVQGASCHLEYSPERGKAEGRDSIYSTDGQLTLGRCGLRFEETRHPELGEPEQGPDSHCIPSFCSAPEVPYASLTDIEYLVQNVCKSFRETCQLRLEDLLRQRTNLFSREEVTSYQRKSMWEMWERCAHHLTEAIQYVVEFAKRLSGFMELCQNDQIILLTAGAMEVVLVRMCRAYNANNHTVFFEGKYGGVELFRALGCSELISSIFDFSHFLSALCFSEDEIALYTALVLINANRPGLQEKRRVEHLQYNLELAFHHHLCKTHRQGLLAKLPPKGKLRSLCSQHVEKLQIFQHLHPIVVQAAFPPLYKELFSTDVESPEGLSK
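Compounds are pin-transferred onto Drosophila Schneider cells expressing a copper-inducible Gal4–ROR gamma transactivation domain fusion. After 1 hr, copper sulfate is added to 700 uM final; luciferase is read 20 hr later.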
Gal4-VP16 FLuc = inhibits Gal4-VP16 luciferase reporter, ROR gamma counter-screen. 3.5% of 310,000 active. AID 2546. Drosophila S2 Gal4-VP16 UAS-luciferase, luminescence, 20 h. Potency, µM (titrated, usually from 53.6 µM), inactives show at the top dose activity, negative = inhibition, most hits filed as inhibitors;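 further: Gal4-VP16 expression switched on by copper sulfate through the metallothionein promoter; on the % scale 0 is the no-effect control and ±100 the full control effect; nearly all actives have a fitted effect of over 50% in size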
ATXN2 expr inh = ATXN2 expression inhibition | Potency, µM (highest dose often 57 µM), for the others: top-dose activity change, negative = inhibition, hits mostly inhibitors | 0.72% of 360,000 active | HEK-293 ATXN2-luciferase reporter, luminescence, 24 h; further: on the % scale 0 is the no-effect control and ±100 the full control effect; nearly all actives have a fitted effect of over 55% in size
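qHTS (up to 57 uM final) was run with 24 h compound exposure of reporter cells at 37 °C. Each well was multiplexed: SteadyGlo luminescence measured ATXN2-luciferase expression after a fluorogenic Gly-Phe-AFC viability readout (25 uM final).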
S2 tox = cell viability loss in ATXN counter-screen | Potency, µM (titrated, usually from 56.7 µM), actives largely listed as cytotoxic | S2 cells (HEK-293 line with an ATXN2-luciferase reporter) viability, CellTiter-Fluor protease fluorescence, 24 h | 0.49% of 400,000 active; further: nearly all actives have a fitted effect of over 40% in size
HepG2 tox = HepG2 cytotoxicity, counter-screen for TGF-b inhibitors; HepG2 CAGA-GFP viability, ATP luminescence, 18 h; Potency, µM (series often up to 46.1 µM), for the others: at the top dose activity change, negative = cytotoxicity, most hits filed as cytotoxic; 0.76% of 410,000 active
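CellTiter-Glo luminescence gave cytotoxicity after 18 hours at 37 degrees C. The cells were HepG2 CAGA-GFP in 1% FBS DMEM, stimulated with 500 pg/mL TGF-beta after compound addition. %Activity was normalised to no-cell wells (complete cell-killing) and DMSO (no toxicity), and curves were fitted and classified.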
The depositor's hits bear a star; i = inactive; u = inconclusive; x = no result given; [ ] = another dose, or the depositor's remark. The call rests on the fitted dose curve; in most records, active means well fitted curve in the direction sought with a large enough effect; inconclusive means small, poorly fitted or top-dose-only effect, or another doubt; inactive means no such curve, though single readings can be large; an effect the other way counts as inactive or inconclusive. Potency means the concentration at half of the fitted maximal effect.

SMILES | TGFb SMAD3 inh | RORgamma inh | Gal4-VP16 FLuc | ATXN2 expr inh | S2 tox | HepG2 tox
S=C(NCCOCCOCCNC(=S)Nc1ccccc1)Nc1ccccc1 | -2.7% | 5.01µM* | u | 3.7% | i | -0.1%
CC(=O)c1ccc(NC(=O)Cn2cc(S(=O)(=O)Cc3ccccc3Cl)c3ccccc32)cc1 | 0.0% | x | x | x | x | -16.2%
CCc1cccc(NC(=O)CN(C)S(=O)(=O)c2ccc3c(c2)CCCN3C(C)=O)c1 | -9.3% | x | x | -15.6% | u | -23.1%
CSc1ccccc1OCc1cc(C(=O)N2CCc3sccc3C2)no1 | -1.0% | 11.6% | 12.9% | 34.6% | i | -5.6%
CN(NS(=O)(=O)c1ccc(F)cc1)c1ncc(C(F)(F)F)cc1Cl | 5.3% | 3.16µM* | 6.31µM* | -3.8% | i | -0.8%
COc1cnc(-c2ccccn2)nc1Sc1ccccc1Cl | -8.1% | 2.51µM* | 10µM* | u | u | -16.8%
C[C@@H]1[C@H](c2ccccc2)OCCS(=O)(=O)N1Cc1ccc(Cl)cc1 | u | x | x | x | x | -0.1%
c1ccc(Nc2c3c(nc4ccccc24)CCC3)cc1 | u | -15.3% | -5.2% | -21.8% | i | -15.4%
Cc1cccc(C(=O)Nc2sc3c(c2C(=O)N2CCCCC2)CCC(C)C3)c1 (configuration not stated) | 1.1% | x | x | 4.5% | i | -1.5%
CCc1n[nH]c(=S)n1/N=C/c1cc(Br)c(O)c(OC)c1 | -27.2% | -7.4% | -7.2% | x | i | -12.9%
CCOc1cc(/C=N/Nc2nc(Nc3ccccc3)nc(N3CCCCC3)n2)ccc1OCC(=O)O | -5.3% | 4.47µM* | u | 11.9% | i | -13.7%
CCOc1ccc(/C=N/NC(=O)c2ccccc2NC(=O)c2ccc(OC)cc2)cc1 | 4.1% | 7.08µM* | 7.08µM* | 4.8% | i | -50.9%
O=C(CC1N=C2c3ccccc3N=C(SCc3ccccc3F)N2C1=O)NCCc1ccccc1 (configuration not stated) | u | x | x | 23.2% | u | -3.9%
COCCNc1ccc(-c2nc(-c3ccncc3)no2)cc1[N+](=O)[O-] | 3.0% | x | x | 10.6% | i | 1.1%
CCNc1c(NC(=O)c2ccccc2OCC)c(=O)oc2ccccc12 | 21.7% | x | x | 13.6% | i | -3.9%
CCOC(=O)OCC1OC(C#Cc2ccc(C(C)(C)C)cc2)C=CC1OC(=O)OCC (configuration not stated) | x | -2.3%[10 µM] | -4.1%[10 µM] | x | x | x
S=c1nc(-c2cccc(Cl)c2)[nH][nH]1 | -6.9% | 12.6µM* | u | 10.1% | i | -17.7%
CC1CCc2cc(F)ccc2N1S(=O)(=O)c1ccc(F)cc1 (configuration not stated) | -1.0% | 10µM* | 0.6% | 1.0% | i | -15.6%
COc1ccc(/C=C/C(=O)Nc2ccc3nc(N4CCCCC4)cc(C)c3c2)cc1OC | 12.6µM* | x | x | u | u | -92.9%
CN(C)c1nc(-c2ccccn2)nnc1-c1ccccc1 | 2.5% | -27.5% | 1.2% | 8.91µM* | i | -4.3%
O=C(NNc1nc(-c2ccccc2)cs1)c1ccco1 | u | 3.55µM* | 5.01µM* | 9.7% | i | -4.0%
Cc1cccc2nc(COc3ccc(-c4ccccc4)cc3)cn12 | x | 12.6µM* | 3.0% | x | x | x
Cc1ccc(OCc2cc(=O)n3cc(C)sc3n2)c(C)c1 | 23.6% | x | x | 10.2% | i | -0.1%
Cc1ccc(S(=O)(=O)c2nnn3c2nc(NC(C)c2ccccc2)c2sccc23)cc1 (configuration not stated) | 43.9% | x | x | x | x | -23.0%
O=C(CCn1cnc(-c2ccccc2)c1-c1ccccc1)N/N=C/c1ccccc1O | u | u | 2.82µM* | u | u | -43.0%
SMILES | TGFb SMAD3 inh | RORgamma inh | Gal4-VP16 FLuc | ATXN2 expr inh | S2 tox | HepG2 tox
Cc1cnc(C)c(-c2cc(F)cc3c2OC(CNC(=O)C2CCOC2)C3)n1 (configuration not stated) | x | x | x | x | i | x
CC(=O)c1sc(NC(=O)CCS(=O)(=O)c2ccccc2)nc1C | 17.8µM* | 12.6µM* | u | u | u | -77.6%
CCOc1ccc(NC(=O)CSc2ccc(-c3sc(-c4ccccc4)nc3C)nn2)cc1 | 2.0% | x | x | x | x | 4.5%
CC(C)CNC(=O)CSc1nc2scc(-c3ccccc3)c2c(=O)[nH]1 | u | 24.1% | -9.8% | -8.2% | u | -31.9%
Cc1cccc(CNC(=O)c2ccc(C)c(-n3c(C)nc4cccnc43)c2)c1 | -12.4% | x | x | x | x | -7.3%
Cc1ccc(O)c(C(=O)CC(=O)c2cccc(F)c2)c1 | -26.4% | 7.94µM* | 7.08µM* | -9.8% | i | -44.4%
O=C(Nc1ccc(C(=O)OCc2cc(=O)n3c4c(sc3n2)CCCC4)cc1)c1ccc(Cl)cc1 | 8.1% | x | x | x | x | 3.2%
COc1cc(Cl)c(NS(=O)(=O)c2ccc(-c3ccc(=O)[nH]n3)o2)c(OC)c1 | u | -9.7% | 4.0% | 0.3% | i | 19.5%
Cc1ccccc1C(=O)NC(=S)Nc1sc2c(c1C#N)CCC(C)C2 (configuration not stated) | -25.2% | 7.94µM* | u | -7.4% | i | -7.0%
Cc1ccc(CN2CCSc3ccc(C(=O)N4CCN(c5ccc(Cl)cc5)CC4)cc32)cc1 | -9.0% | x | x | -14.3% | i | 0.4%
Cc1c(-c2nsc(NC(=O)c3cccs3)n2)nnn1-c1ccc(Br)cc1 | -25.8% | x | x | u | 31.6µM* | -37.1%
COc1ccccc1CNc1ncnc2onc(-c3ccc(Cl)cc3)c12 | -0.8% | x | x | 9.3% | i | -22.4%
COc1cccc(NCc2cccn2-c2nnc(N3CCC(C)CC3)s2)c1 | u | x | x | 3.7% | i | -7.6%
COC(=O)[C@H]1[C@H]2C[C@@H]3c4[nH]c5ccccc5c4CCN3C[C@H]2C[C@@H](OC(=O)c2cc(OC)c(OC)c(OC)c2)[C@@H]1OC | x | 7.08µM* | u | x | u | x
Cc1ccc(NC(=S)C2=C(O)c3ccccc3N(C)S2(=O)=O)cc1 | -1.8% | u | 17.8µM* | -5.6% | i | 1.0%
CN(C)CCn1c(NC(=O)c2ccc(Cl)cc2)nc2ccccc21 | -9.6% | 1.12µM* | 1.41µM* | 8.6% | i | -4.5%
COc1cc(C(=O)N(Cc2cc3ccc(C)cc3nc2N(C)C)C2CC2)cc(OC)c1OC | x | x | x | x | i | x
CC1=C(C(=O)Nc2cc3cn[nH]c3cc2F)C(c2ccc(C(F)(F)F)cc2)CC(=O)N1 (configuration not stated) | x | x | x | 2.4% | x | x

Source: PubChem BioAssay (National Center for Advancing Translational Sciences (NCATS))
